Records with an inconclusive call do not appear. A call without a number means that no potency is given here. Calls of active or inactive are those of the source. The call rests on the fitted dose curve; in most records, active means well fitted inhibition curve with a large enough effect; inconclusive means small, poorly fitted or top-dose-only effect; inactive means no such curve, though single readings can be large or run the other way.
Potency means the concentration at half of the fitted maximal effect.

A short description of this assay: Counterscreen for APE1 Inhibitors: Fluorescent Dye Displacement Validation Assay (AID 1707). Conditions: fluorescent dye displacement from DNA; series mostly up to 57.1 µM. An excerpt:
In order to distinguish true inhibitors of DNA-processing enzymes from promiscuous DNA-binding compounds among screening assay hits, we developed a homogeneous and miniaturized assay based on fluorescent dye displacement test as originally described by Tse and Boger (Accounts of Chemical Research (2004) 37: 61-69). The assay is based on the strong enhancement of fluorescence when Thiazole Orange (ThO) binds to double-stranded DNA: conversely, in the presence of a DNA-binding compound, Thiazole Orange is displaced from the DNA and its fluorescence is reduced.
Buffer. 50 mM Tris-HCl (pH7.5) containing 50mM NaCl, 2 mM MgCl2, and 0.01% Tween-20.
Buffer containing 250 nM ThO in columns 3 and 4 as negative control (no dsDNA).
Reaction mixture: 250 nM ThO and 50 nM dsDNA at final concentration dispensed throughout the plate: in columns 1, 2, 5-48. Column 1 is neutral (100% activity).
5''TAMRA- TC ACC FTC GTA CGA CTC
3'' AG TGG GAG CAT GCT GAG
where F denotes tetrahydrofuran.
Control: Pintool transfer of control compound WB64 (W4761, Sigma-Aldrich) to column 2 of all assay plates as a two-fold 16-point dilution in duplicate (concentration range 5.75 uM - 0.175 nM).
Four uL of reaction mixtures were dispensed to 1536-well Greiner black solid bottom plates. Compounds (23 nL) were transferred […] in order to measure the endpoint fluorescence using 480 nm excitation and 540 nm emission fluorescence protocol.
For the molecule `[Li+]`, the Potency entry was “inactive”. On to `N[C@H]1CONC1=O`, for which the Potency result is “inactive”. The result for `O=C(O)c1cccnc1C(=O)O` reads “inactive”; that for `CN1C2CCC1CC(OC(c1ccccc1)c1ccccc1)C2` (stereo not given), “inactive”. Turning to `CCCCCCN(CCCCCC)C(=O)Cc1c(-c2ccc(F)cc2)[nH]c2ccccc12`, the Potency result is “inactive”. The result for `N=C(N)c1ccc(N)cc1` reads “inactive”; that for `COc1cc(N)c(Cl)cc1C(=O)OCCN1CCCCC1`, “inactive”; that for `C[C@@H](NCCc1ccc(O)cc1)[C@@H](O)c1ccc(O)cc1`, “inactive”. The entry for `CN(C)C(=O)/N=N/C(=O)N(C)C` is “inactive”. Turning to `NCCCCN`, the Potency result is “inactive”.

As to `Cc1ccc([N+](=O)[O-])cc1S(=O)(=O)N(C)C`, the Potency result was “inactive”.

`O=C(O)CCC(=O)N1CCCC1C(=O)O` (stereo not given): the Potency entry was “inactive”.

On to `COc1cc([C@@H]2c3cc4c(cc3[C@H](O)C3COC(=O)[C@@H]32)OCO4)cc(OC)c1OC` (stereo not given in full), for which the Potency entry is “inactive”. The result for `CC(N)(Cc1ccc(O)c(O)c1)C(=O)O` (stereo not given) reads “inactive”. The entry for `N[C@@H](Cc1c[nH]c2ccccc12)C(=O)O` is “inactive”; for `Oc1cc2c(cc1O)C(c1ccccc1)CNCC2` (stereo not given) it is “inactive”; for `C[C@H](NC(=O)/C(C#N)=C/c1ccc(O)c(O)c1)c1ccccc1` it is “inactive”.

As to `Cc1nc2c(OCc3ccccc3)cccn2c1CC#N`, the Potency result is “inactive”. With `N#CC(=C(\N)Sc1ccccc1N)/C(C#N)=C(/N)Sc1ccccc1N`, the Potency entry was “inactive”. The entry for `O=S(=O)(c1cccc2c(Cl)cccc12)N1CCCNCC1` is “inactive”; for `NS(=O)(=O)c1cccc2c1c([N+](=O)[O-])cc1nc(O)c(O)nc12` it is “inactive”; for `COC(=O)C(C)(N)Cc1ccc(O)cc1` (stereo not given) it is “inactive”.

Consider `Cn1cc(C(=O)OCC2CCN(CCNS(C)(=O)=O)CC2)c2ccccc21`, for which the Potency result was “inactive”. `COc1cc(/C=C(\C#N)C(=O)c2ccc(O)c(O)c2)cc(I)c1O`: the Potency entry was “inactive”.

On to `C#CC(N)CCC(=O)O` (stereo not given), for which the Potency entry is “inactive”. Regarding `Nc1ncnc2c1ncn2C1CCCC1`, the Potency result is “inactive”. With `CC#CCOC(=O)c1c(C)nc2sc3c(c2c1N)CCC(O)C3` (stereo not given), the Potency entry is “inactive”. The entry for `O=C(O)C1=CCCN(CCON=C(c2ccccc2)c2ccccc2)C1` is “inactive”. The result for `O=c1[nH]ccc2c(O)cccc12` reads “inactive”; that for `CCN(CC)CCOC(=O)c1cc(Cl)c(N)cc1OC`, “inactive”. For the molecule `Nc1ccc(-c2nc3ccc(-c4nc5ccc(N)cc5[nH]4)cc3[nH]2)cc1`, the Potency is 25.1 µM (active). The result for `CCOC(=O)C12CC1/C(=N/O)c1ccccc1O2` (stereo not given) reads “inactive”; that for `N=C(N)c1ccc(OCCCCCOc2ccc(C(=N)N)cc2)cc1` (tested in a mixture with another compound), “inactive”. The result for `CCCc1c(OCCCOc2ccc(OCC(=O)O)cc2)ccc(C(C)=O)c1O` reads “inactive”; that for `COc1cc2c(CCNC(C)=O)c[nH]c2cc1O`, “inactive”. The entry for `N[C@@H](Cc1ccc(F)cc1)C(=O)O` is “inactive”; for `Oc1cc(O)c2c(c1)O[C@H](c1ccc(O)c(O)c1)[C@@H](O)C2` it is “inactive”; for `COc1ccccc1N1CCN(CCCCN2C(=O)c3ccccc3C2=O)CC1` it is “inactive”.

In the case of `COc1ccc(NC(=O)c2ccc(-c3ccc(-c4noc(C)n4)cc3C)cc2)cc1N1CCN(C)CC1`, the Potency entry was “inactive”. The entry for `O=c1[nH]c(=O)c2nc3ccccc3nc2[nH]1` is “inactive”.

Source of the values: PubChem BioAssay (NCATS).
